# High-throughput results as filed in PubChem BioAssay.
# Shown are actives, neighbours in structure and some others; about 2.9% of the full set was active somewhere.
# SMARCA2 act = activators of SMARCA2 function; activation, % at 9.1 µM; MG213 cells, MMTV-luciferase reporter, dexamethasone, overnight; AID 652017; 1% of 370,000 active; in the data active means activation above about 7.8%;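 further: 0% = vehicle wells and 100% = reference activator wells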
# FAS-TE inh = inhibitors of human fatty acid synthase thioesterase domain; recombinant FAS-TE, OMFH fluorogenic substrate, fluorescence endpoint; 0.67% of 360,000 active; inhibition, % at 15 µM;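 active means compounds whose normalised, plate-corrected inhibition of enzyme fluorescence in the single-dose primary screen is 50% or more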;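 further: 0% = DMSO with enzyme and 100% = substrate without enzyme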
# GAA850 FXN act = activators of GAA850 frataxin (FXN) promoter; HEK293 lucGAA850 FXN promoter luciferase reporter, 24 h; percent of 10 µM SAHA response; activation, % at 6 µM; 0.56% of 360,000 active; AID 540364;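 active means activation above the average of all compounds screened plus 3 SD, cutoff fixed separately per campaign, cut at about 7.5% in these data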;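 further: 0% = DMSO wells and 100% = 10 µM SAHA wells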
# proKLK7 act = activates the human kallikrein-7 zymogen; P49862; purified proKLK7, EDANS-DABCYL substrate fluorescence; 100% is mature enzyme control, 0% vehicle; activation, % at 7 µM; 0.9% of 370,000 active;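 active means activation above the mean of all tested compounds plus 3 SD, computed per campaign excluding outliers beyond control limits, cut at about 13% in these data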
# Target sequence (P49862 whole entry, looked up): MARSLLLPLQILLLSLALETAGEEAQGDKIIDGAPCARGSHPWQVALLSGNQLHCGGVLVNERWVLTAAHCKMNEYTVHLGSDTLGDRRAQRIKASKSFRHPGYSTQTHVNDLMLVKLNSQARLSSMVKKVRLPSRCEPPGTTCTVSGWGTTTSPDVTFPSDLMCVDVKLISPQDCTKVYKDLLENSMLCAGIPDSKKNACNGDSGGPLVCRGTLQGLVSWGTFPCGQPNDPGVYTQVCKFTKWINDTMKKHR
# FAS-TE conf = confirmation of human fatty acid synthase thioesterase inhibitors; shares compounds with FAS-TE inh; recombinant FAS-TE, OMFH fluorogenic substrate, fluorescence; inhibition, % at 15 µM; AID 624325; 45% of 2,300 active;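 active means compounds inhibiting the enzyme by at least 50% at 15 µM in any one of the replicates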;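 further: 0% = enzyme with DMSO only and 100% = wells lacking enzyme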
# * = called active by the depositor; . = not tested or not shown.
SMILES,SMARCA2 act,FAS-TE inh,GAA850 FXN act,proKLK7 act,FAS-TE conf
Cc1cccc(N2CCN(C(=O)CNC(=O)c3cccc([N+](=O)[O-])c3)CC2)c1C,-5,85*,-1,0,67*
O=C(N1CCOCC1)N1CCN(c2nc(-c3ccccc3)cs2)CC1,6,22,1,0,.
Cc1csc(NC(=O)C2CCN(S(=O)(=O)c3ccc4c(c3)oc(=O)n4C)CC2)n1,0,59*,-3,0,68*
COc1cc(C(C#N)N2N=C(c3ccccc3)CC2c2ccccc2)ccc1O (stereo unspecified),2,16,0,0,.
O=S(=O)(Nc1cccc(-c2ccc(N3CCCCCC3)nn2)c1)c1ccccc1F,4,56*,2,0,62*
Cc1cc(OCC(=O)N2CCC(C(=O)O)CC2)c2c(C)cc(=O)oc2c1,1,-7,1,10,.
CCOC(=O)c1[nH]c2ccc(Cl)cc2c1NC(=O)c1nonc1C,-3,-3,2,-1,.
CN(Cc1c(F)cccc1Cl)C(=O)c1ccc(NC(=O)CC2SC(N3CCCCC3)=NC2=O)cc1 (stereo unspecified),-1,-2,3,0,.
COc1ccc(Nc2cc(C(=O)N3CCc4ccccc4C3)c3ccccc3n2)c(OC)c1,0,61*,-1,0,28
O=C(COc1ccc(C(=O)NCc2cccnc2)cc1)Nc1cccc(C(F)(F)F)c1,-1,0,0,0,.
COc1ccc(OC)c(S(=O)(=O)N2CCN(c3ccccc3)CC2)c1,-2,8,2,0,.
CC(C)Cc1ccc(C(C)C(=O)N2CCOCC2)cc1 (stereo unspecified),-2,-5,2,0,.
CCN1C(=O)[C@H]2[C@H]3CN=C(SCc4ccc(OC)cc4)N3[C@@](CC)(C(=O)OC)[C@H]2C1=O,-1,-8,0,0,.
COc1ccc2c(c1)c(CC(=O)Nc1ccc(C(C)=O)cc1)c(C)n2C(=O)c1ccc(Cl)cc1,-3,54*,2,-17,30
Cc1ccc(C)c(N2CCN(C(=O)CN3C(=O)c4ccccc4C3=O)CC2)c1,-2,9,1,0,.
O=[N+]([O-])c1ccc(S(=O)(=O)NN=Cc2ccc3c(c2)OCO3)cc1,-2,64*,1,0,72*
CCNC(=O)N1CCN(c2ccc(N3CCN(C(=O)NCC)[C@H](C)C3)c(C)c2)[C@H](C)C1,-3,.,.,0,.
Cc1ccc(S(=O)(=O)c2nnn3c2nc(N2CCN(c4ccccn4)CC2)c2ccccc23)cc1C,0,53*,1,0,0
CN(C)CCNc1ncnc2c1ncn2[C@H]1CN(C)C[C@@H](CO)O1,-6,-7,-1,1,.
O=C(CCNC(=O)c1ccc([N+](=O)[O-])cc1)NCCc1ccccc1,-3,60*,2,0,46*
COc1ccccc1CC(=O)Nc1ccc(Cl)cc1C(=O)O,-2,-4,0,1,.
Cc1ccc(C2Oc3ccccc3C3=C2C(c2cccs2)n2ncnc2N3)cc1 (stereo unspecified),-4,30,1,-9,.
CCS(=O)(=O)c1ccc(-c2csc(-c3ccccc3Cl)n2)c(Cl)c1Cl,1,72*,4,0,11
CN(C(=O)COC(=O)CNC(=O)c1ccc2ccccc2c1)c1c(N)n(Cc2ccccc2)c(=O)[nH]c1=O,-2,-2,1,1,.
Cc1ccc(S(=O)(=O)c2nnn3c2nc(N2CCOCC2)c2ccccc23)cc1,0,37,2,0,.
SMILES,SMARCA2 act,FAS-TE inh,GAA850 FXN act,proKLK7 act,FAS-TE conf
CCCCN(CCCNC(=O)c1c(C)cc(=O)oc1C)c1ccccc1,0,51*,-1,0,7
O=C(O)CC(NC(=O)CCC1CCCCC1)c1cc([N+](=O)[O-])ccc1Cl (stereo unspecified),2,60*,1,0,67*
COc1cc2c(-c3ccc4[nH]ccc4c3)c(-c3ccc(C#N)cc3)oc(=O)c2cc1OC,2,55*,-2,-4,28
CC(C)(C)N1C(=O)[C@H]2[C@@H](c3ccc(Br)cc3)N3C(=O)N(c4cccc(F)c4)C(=O)[C@@]3(Cc3ccccc3)[C@H]2C1=O,2,92*,6,1,36*
Cc1ccc(-n2c(SCC(=O)Nc3cc(S(=O)(=O)N4CCOCC4)ccc3Cl)nc3ccccc3c2=O)cc1,-3,95*,-5,0,-6
Cc1ccc(NC(=O)c2cnccn2)cc1,3,-8,7,0,.
CCN(CC(=O)N1CCC(C(N)=O)CC1)S(=O)(=O)c1cc(Cl)ccc1Cl,-4,0,1,0,.
CCn1cc(C(=O)NCc2ccc(C)cc2)c(=O)c2cc(S(=O)(=O)N(C)C)ccc21,-3,56*,0,0,62*
Cc1c(CC(=O)NCCCO)c(=O)oc2cc3c(cc12)CCC(C)(C)O3,0,-3,2,12,.
COc1ccc(N2CCN(c3nc4ccccc4nc3NS(=O)(=O)c3ccccc3)CC2)cc1,1,-2,3,0,.
CC1CCc2c(sc3nc(CN4CCN(S(=O)(=O)c5ccccc5[N+](=O)[O-])CC4)[nH]c(=O)c23)C1 (stereo unspecified),-2,91*,0,0,50*
COc1ccc2c(c1)C(=O)N1[C@H]3c4cc(Br)ccc4OC[C@@H]3[C@H](c3ccccc3)[C@]1(C)C(=O)N2,.,78*,-6,.,41*
CC(=O)N1N=C(c2cccc([N+](=O)[O-])c2)OC1c1ccc(Br)cc1 (stereo unspecified),-2,51*,1,0,20
CC(C)c1ccc(NC(=O)C2Cc3c(-c4cccc(C(N)=O)c4)ccnc3O2)cc1 (stereo unspecified),-1,11,2,0,.
COc1cc(N(C)C)c([N+](=O)[O-])cc1C(=O)NC(C)CNc1ccc([N+](=O)[O-])cc1Cl (stereo unspecified),-4,70*,-1,0,59*
COc1ccccc1CNC(=O)C1CCN(S(=O)(=O)N2CCCCC2)CC1,-2,-6,1,0,.
CCS(=O)(=O)c1ccc(-c2csc(-c3ccc(Cl)cc3)n2)c(Cl)c1Cl,0,71*,-1,0,52*
O=C(NCc1ccc(Cl)cc1)C1=Cc2cc(Cl)ccc2OC1,-2,64*,-2,0,40
